Source: ChEMBL document CHEMBL1961873, “Compounds: GSK PKIS; Assays: Nanosyn kinase panel” (2012)
Where “and” joins values, the source holds several entries; their conditions need not be identical. Equal values may be shown once.

Key:
[1] = molecular target: T1, Inhibitor of nuclear factor kappa-B kinase subunit epsilon (Homo sapiens) (UniProt Q14164); settings: at 1 µM;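 note: reported values are averaged percent inhibition figures against human IKKε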
T1 sequence (whole entry): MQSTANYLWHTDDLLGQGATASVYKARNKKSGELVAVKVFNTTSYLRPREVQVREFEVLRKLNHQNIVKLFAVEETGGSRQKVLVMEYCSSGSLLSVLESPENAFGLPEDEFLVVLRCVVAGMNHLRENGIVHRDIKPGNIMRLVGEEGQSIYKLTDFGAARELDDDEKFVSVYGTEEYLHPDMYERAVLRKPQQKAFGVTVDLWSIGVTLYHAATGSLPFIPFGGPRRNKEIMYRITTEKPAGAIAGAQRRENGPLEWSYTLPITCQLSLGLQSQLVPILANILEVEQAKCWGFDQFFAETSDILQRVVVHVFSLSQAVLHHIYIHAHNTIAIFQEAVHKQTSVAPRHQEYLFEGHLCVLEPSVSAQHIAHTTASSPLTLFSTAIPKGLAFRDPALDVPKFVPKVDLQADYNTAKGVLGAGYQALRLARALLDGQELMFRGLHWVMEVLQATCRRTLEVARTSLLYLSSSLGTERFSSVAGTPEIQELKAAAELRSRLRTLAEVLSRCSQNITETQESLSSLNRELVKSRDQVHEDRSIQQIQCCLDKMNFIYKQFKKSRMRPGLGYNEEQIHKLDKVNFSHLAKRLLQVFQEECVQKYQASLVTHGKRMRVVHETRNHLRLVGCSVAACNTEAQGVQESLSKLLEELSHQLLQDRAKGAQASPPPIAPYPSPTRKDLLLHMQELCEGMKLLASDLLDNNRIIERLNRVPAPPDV

[2] = molecular target: T2, Serine/threonine-protein kinase Nek1 (Homo sapiens) (UniProt Q96PY6); settings: at 0.1 µM
T2 sequence (whole entry): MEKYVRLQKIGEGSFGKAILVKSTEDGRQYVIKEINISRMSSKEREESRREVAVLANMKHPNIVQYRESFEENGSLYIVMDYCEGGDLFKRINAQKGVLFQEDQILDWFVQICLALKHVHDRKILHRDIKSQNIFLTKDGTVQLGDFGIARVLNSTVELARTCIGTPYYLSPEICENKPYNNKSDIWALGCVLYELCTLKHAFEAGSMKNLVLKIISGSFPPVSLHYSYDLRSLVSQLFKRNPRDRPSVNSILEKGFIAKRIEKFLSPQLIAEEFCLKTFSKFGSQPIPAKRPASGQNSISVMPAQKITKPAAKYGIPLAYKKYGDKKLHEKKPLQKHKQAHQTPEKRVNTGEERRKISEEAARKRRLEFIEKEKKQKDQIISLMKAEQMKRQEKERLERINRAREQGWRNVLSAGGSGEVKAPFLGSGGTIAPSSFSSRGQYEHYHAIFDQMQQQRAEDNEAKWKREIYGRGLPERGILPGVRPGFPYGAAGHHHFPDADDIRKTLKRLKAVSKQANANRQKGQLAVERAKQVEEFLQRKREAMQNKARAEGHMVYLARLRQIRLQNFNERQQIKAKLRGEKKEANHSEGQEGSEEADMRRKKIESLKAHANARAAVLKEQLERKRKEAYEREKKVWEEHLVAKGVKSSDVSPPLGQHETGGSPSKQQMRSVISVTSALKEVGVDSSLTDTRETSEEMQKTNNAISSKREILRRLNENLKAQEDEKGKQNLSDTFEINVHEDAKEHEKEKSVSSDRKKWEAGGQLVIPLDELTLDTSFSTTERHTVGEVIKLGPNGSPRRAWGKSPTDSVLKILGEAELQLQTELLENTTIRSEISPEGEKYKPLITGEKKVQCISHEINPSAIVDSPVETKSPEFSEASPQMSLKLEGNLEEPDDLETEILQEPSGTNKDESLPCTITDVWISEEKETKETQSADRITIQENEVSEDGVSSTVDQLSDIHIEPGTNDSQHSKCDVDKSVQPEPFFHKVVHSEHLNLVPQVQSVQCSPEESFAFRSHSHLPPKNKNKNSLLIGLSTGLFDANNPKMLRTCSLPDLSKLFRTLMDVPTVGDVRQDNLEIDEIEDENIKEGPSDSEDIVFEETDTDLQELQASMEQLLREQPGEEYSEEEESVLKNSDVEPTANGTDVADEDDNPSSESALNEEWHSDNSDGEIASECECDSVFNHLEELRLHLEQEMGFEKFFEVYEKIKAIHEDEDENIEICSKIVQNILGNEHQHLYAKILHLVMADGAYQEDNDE

[3] = molecular target: T2, Serine/threonine-protein kinase Nek1 (Homo sapiens); settings: at 1 µM
[4] = molecular target: T3, Serine/threonine-protein kinase Nek2 (Homo sapiens) (UniProt P51955); settings: at 0.1 µM
T3 sequence (whole entry): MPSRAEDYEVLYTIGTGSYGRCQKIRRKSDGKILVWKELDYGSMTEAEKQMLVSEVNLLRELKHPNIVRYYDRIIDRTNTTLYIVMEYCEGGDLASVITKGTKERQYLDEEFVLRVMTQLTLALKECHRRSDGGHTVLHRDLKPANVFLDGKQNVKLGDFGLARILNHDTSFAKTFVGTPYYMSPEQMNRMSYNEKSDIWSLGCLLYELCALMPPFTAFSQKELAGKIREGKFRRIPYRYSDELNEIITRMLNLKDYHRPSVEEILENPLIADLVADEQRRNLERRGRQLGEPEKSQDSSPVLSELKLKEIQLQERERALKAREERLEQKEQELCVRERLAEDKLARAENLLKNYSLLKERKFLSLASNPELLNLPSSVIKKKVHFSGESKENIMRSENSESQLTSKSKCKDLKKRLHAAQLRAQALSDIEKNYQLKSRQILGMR

[5] = molecular target: T3, Serine/threonine-protein kinase Nek2 (Homo sapiens); settings: at 1 µM
[6] = molecular target: Serine/threonine-protein kinase Nek6 (Homo sapiens) (UniProt Q9HC98); settings: at 0.1 µM
[7] = molecular target: Serine/threonine-protein kinase Nek6 (Homo sapiens) (UniProt Q9HC98); settings: at 1 µM
[8] = molecular target: Serine/threonine-protein kinase Nek7 (Homo sapiens) (UniProt Q8TDX7); settings: at 0.1 µM
[9] = molecular target: Serine/threonine-protein kinase Nek7 (Homo sapiens) (UniProt Q8TDX7); settings: at 1 µM
[10] = molecular target: T4, Serine/threonine-protein kinase Nek9 (Homo sapiens) (UniProt Q8TD19); settings: at 0.1 µM;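 note: reported value is the mean percent inhibition of NEK9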
T4 sequence (whole entry): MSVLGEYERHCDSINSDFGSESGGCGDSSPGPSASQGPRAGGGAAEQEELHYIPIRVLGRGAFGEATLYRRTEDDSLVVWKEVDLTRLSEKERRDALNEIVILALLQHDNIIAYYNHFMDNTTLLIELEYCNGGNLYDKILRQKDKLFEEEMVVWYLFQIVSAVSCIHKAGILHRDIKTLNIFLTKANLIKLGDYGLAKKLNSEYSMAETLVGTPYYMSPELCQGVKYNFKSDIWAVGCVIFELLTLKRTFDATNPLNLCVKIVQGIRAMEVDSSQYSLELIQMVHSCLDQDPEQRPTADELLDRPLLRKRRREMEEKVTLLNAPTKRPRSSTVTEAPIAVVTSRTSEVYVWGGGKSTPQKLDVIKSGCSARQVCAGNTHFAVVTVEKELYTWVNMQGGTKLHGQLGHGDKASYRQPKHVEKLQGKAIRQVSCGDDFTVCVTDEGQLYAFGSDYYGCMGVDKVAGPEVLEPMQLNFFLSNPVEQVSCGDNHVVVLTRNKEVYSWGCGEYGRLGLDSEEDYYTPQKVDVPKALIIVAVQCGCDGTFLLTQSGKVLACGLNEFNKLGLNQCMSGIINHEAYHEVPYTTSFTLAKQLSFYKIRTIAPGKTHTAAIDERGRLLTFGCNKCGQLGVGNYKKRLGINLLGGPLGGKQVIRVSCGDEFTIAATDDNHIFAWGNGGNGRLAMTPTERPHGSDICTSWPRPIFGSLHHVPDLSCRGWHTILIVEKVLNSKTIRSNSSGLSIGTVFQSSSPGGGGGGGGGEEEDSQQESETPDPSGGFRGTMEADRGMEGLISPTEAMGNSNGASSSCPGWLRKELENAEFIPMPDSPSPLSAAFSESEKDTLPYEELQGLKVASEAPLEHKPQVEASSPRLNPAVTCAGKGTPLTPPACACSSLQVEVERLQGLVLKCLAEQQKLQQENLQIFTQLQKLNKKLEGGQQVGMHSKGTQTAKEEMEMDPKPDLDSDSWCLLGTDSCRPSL

Serine/threonine-protein kinase Nek7 (Homo sapiens), sequence (Q8TDX7 whole entry, looked up): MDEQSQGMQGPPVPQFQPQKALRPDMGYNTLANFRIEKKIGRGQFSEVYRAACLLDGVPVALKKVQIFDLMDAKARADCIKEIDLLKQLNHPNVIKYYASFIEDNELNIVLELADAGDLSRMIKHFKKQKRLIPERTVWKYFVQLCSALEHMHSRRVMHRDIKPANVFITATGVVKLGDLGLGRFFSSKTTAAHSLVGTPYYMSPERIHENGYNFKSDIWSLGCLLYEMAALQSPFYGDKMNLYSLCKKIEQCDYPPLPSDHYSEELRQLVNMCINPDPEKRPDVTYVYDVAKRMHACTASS
Serine/threonine-protein kinase Nek6 (Homo sapiens), sequence (Q9HC98 whole entry): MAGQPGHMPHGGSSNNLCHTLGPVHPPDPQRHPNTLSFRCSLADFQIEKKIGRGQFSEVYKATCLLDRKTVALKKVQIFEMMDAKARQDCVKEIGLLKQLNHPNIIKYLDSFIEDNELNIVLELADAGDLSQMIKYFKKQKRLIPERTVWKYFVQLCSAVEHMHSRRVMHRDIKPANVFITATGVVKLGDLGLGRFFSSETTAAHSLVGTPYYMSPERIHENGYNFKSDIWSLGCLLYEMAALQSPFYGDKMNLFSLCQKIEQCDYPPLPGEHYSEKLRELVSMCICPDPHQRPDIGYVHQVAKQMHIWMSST

Nc1nccc(-c2c(-c3ccc(F)cc3)ncn2C2CCNCC2)n1
inhibition [1]: -3.35% and 1.18%
inhibition [2]: -2.75% and -0.7%
inhibition [3]: 0.36% and 1.29%
inhibition [4]: -3.4% and 0.5%
inhibition [5]: -4.07% and 0.05%
inhibition [6]: -2.7% and -2.19%
inhibition [7]: -2.93% and 2.63%
inhibition [8]: -2.09% and 0.15%
inhibition [9]: -4.78% and 0.13%
inhibition [10]: 0.73% and -1.84%
